# The whole screen tested about 69,000 compounds, of which about 8,600 (12%) showed an effect of 50% or more. Many of the other results were omitted from the sample, so strong results are more common in it than they were.
# Test system: Plasmodium berghei
# Test: Screen against P. berghei liver stage (PbLuc), transformed with Luciferase, at 10uM
# Type: functional, HepG2
# Conditions: tested at 10 uM
row,SMILES,INHIBITION [%]
1,CC(=O)N1CCCC1c1nc(C)no1 (centres undefined),7.05
2,Cc1cc(C)n(CC2CN(c3ccc(C#N)cn3)CCO2)n1 (centres undefined),23.7
3,O=C1N(CCc2ccccc2)CCCC12CCN(C(CO)CO)C2 (centres undefined),-33.9
4,CC(C(=O)NCc1ccc(N2CCCCCC2)nc1)n1cncn1 (centres undefined),31.2
5,Cc1nn(C)c2nc(-c3ccccn3)nc(NC[C@@H]3CCCO3)c12,10.4
6,Cc1cccc(CN2C(=O)CCC23CCN(C(=O)N2CCCC2)CC3)n1,18.6
7,Cc1ccc(CC2COCCN(S(C)(=O)=O)C2)nc1 (centres undefined),-24.4
8,CCCS(=O)(=O)N1CCC2(CC1)CC(N1CCCC1)c1ccccc12 (centres undefined),71.8
9,c1nc(CN2CCC3(CC2)COCCN3CC2CC2)c[nH]1,-2.17
10,Cc1csc(CN2CCC[C@]3(C[C@H](OCC4CC4)CO3)C2)n1,1.48
11,Cc1ccc(CN2Cc3nnn(C)c3C(COCC(=O)N(C)C)C2)s1 (centres undefined),42.1
12,CN1Cc2c(C(=O)NC3CCCCC3)ncn2-c2ccccc2S1(=O)=O,43.4
13,Cn1ncc(N2CCC(CNC3CC(C)(C)CC(C)(C)C3)C2)cc1=O (centres undefined),72.3
14,O=C(CC1CC1)NCc1cc(=O)n2c(n1)CN(Cc1ccoc1)CCC2,36.8
15,O=C(NC[C@@H]1CCCO1)c1cc(Br)cnc1N1CCCCC1,20.4
16,CN1CCC/C1=N\S(=O)(=O)c1ccc(NC(=O)CCc2cccs2)cc1,27.4
17,CCCn1ncc(CN(Cc2cccnc2)Cc2ccsc2)c1C,22.9
18,COc1ccc(CC(=O)N2CCCC2Cn2cc(C)cn2)c(OC)c1 (centres undefined),43.2
19,CCN(CC)CCNc1nc(C(C)C)nc2c(C)nn(CC)c12,44.9
20,Cc1n[nH]c(C)c1-c1cnc(CC2CCN(C(C)C)CC2)cn1,23.2
21,CNCC[C@H]1CC(C)(C)Oc2ccc(C)cc21,53
22,CC(C)c1ccsc1C(=O)N1CCCN(Cc2cscn2)CC1,2.61
23,Cc1ccc(C(=O)NCc2ccccc2S(=O)(=O)N(C)CCO)cc1F,-27.8
24,CN(C)C(=O)CS(=O)(=O)Cc1cc(Cl)c2c(c1)OCCO2,16.9
25,CN(Cc1cncnc1)[C@H]1CN(C(=O)c2ccco2)[C@@H]2CCCO[C@@H]21,-35.8
26,Cc1cnn(CC(=O)N2CCCN(c3ncccc3C#N)CC2)c1,-14.7
27,CS(=O)(=O)N1C[C@@H]2CCN(C(=O)c3cscn3)[C@@H]2C1,31.5

row,SMILES,INHIBITION [%]
1,Cc1oncc1C(=O)N[C@@H]1CN(Cc2ccoc2)C[C@@H]2CCCO[C@@H]21,43
2,O=C([C@H]1C[C@H]2OCC[C@H]2N(Cc2ccc(F)cc2)C1)N1CCCCO1,38.1
3,CC(C)c1nnc2n1CCN(Cc1cc(Cl)c3c(c1)OCO3)C2,33.7
4,Cc1ccc(CN2CCc3ncnc(C4CCOC4)c3CC2)s1 (centres undefined),-31.6
5,Fc1cccc(Nc2nc(N3CCCC3)nc3c2CNCC3)c1,76.8
6,Cc1cc(N2CCCC2)nc(CNS(=O)(=O)Cc2ccccc2)n1,81
7,CNc1cncc(C2CCCN2Cc2ccnc(C)n2)n1 (centres undefined),48.6
8,COCCN1C(=O)CO[C@H]2CN(Cc3cccc(OC)c3F)C[C@@H]21,27.8
9,Cc1cccc(OCc2ccc(C(=O)N3N=CCC3(O)C(F)(F)F)o2)c1 (centres undefined),69.2
10,CC(C)OCCN1CCC(C(=O)c2cc(F)ccc2F)CC1,-13.5
11,CCOCC(O)CN1CCN(C(=O)c2cc(C)ccc2OC)CC1 (centres undefined),-35.7
12,Cc1cc2c(=O)n3c(nc2s1)CCN(C(=O)c1cn(C)nc1C)CC3,14.7
13,CC(C)c1ccc(/C=C/CC(=O)NC2CCS(=O)(=O)CC2)cc1,71.2
14,COc1ccc(CN2CCO[C@@H]3C[C@@H](C(=O)NC(C)C)C[C@H]32)cc1,26.5
15,CC1(C)CN(Cc2cc(C3CCCCC3)no2)CC[C@]1(C)O,47.7
16,c1ccc(NCc2cnc3n2CCN(CC2CCOC2)CC3)nc1 (centres undefined),27.6
17,CS(=O)(=O)NC1CCN(C(=O)NCc2cccnc2)CC1,59
18,Cc1nc(N(C)C)nc(-c2cccc(-c3ccn(CCCO)n3)c2)c1C,14.9
19,O=C(c1ncccn1)N1CCC[C@]2(C[C@@H](OCC3CC3)CO2)C1,34.6
20,Cc1nonc1CN(C)Cc1nc(-c2cccc(F)c2F)oc1C,8.99
21,Cc1ccnc(NC(=O)C2CCCO2)c1 (centres undefined),62.3
22,Cn1cc(C2CCCN2C(=O)c2ccc(Br)o2)cn1 (centres undefined),12.2
23,CCc1nc(CN(CC(N)=O)C(C)C)cs1,22.5
24,CO[C@H]1CCN(S(=O)(=O)c2cn(C)cn2)[C@H]1Cc1ccccc1,-8.85
25,NC(=O)C1CCN(C(=O)c2cc(S(=O)(=O)N3CCCCC3)cs2)CC1,56.3
26,Cc1nnsc1CN1CC[C@@](O)(C2CCC2)[C@H](C)C1,66.7
27,Cc1ccc(N2CCc3ncnc(C)c3CC2)nn1,35.8
